In PubChem BioAssay AID1259374 (The Scripps Research Institute Molecular Screening Center, 2018):
Among all 650,000 compounds or so, about 5,900 (0.91%) were called active. Only a selection was taken, and actives are over-represented in it overall. Unmarked numbers belong to inactive results. No stated cut-off is given here; in the data, active means inhibition above about 50%; inactive means the rest.

The molecules below were run against Microphthalmia-associated transcription factor (Homo sapiens) (UniProt O75030) (assay: MITF inhibitors, primary screen, biochemical, AlphaScreen, human (AID 1259374;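 further: 0% = vehicle wells with protein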)). Settings: AlphaScreen MITF homodimerization, bead proximity signal; at 2.6 µM; stronger effect = higher value.
Sequence of Microphthalmia-associated transcription factor (Homo sapiens) (O75030 whole entry, looked up): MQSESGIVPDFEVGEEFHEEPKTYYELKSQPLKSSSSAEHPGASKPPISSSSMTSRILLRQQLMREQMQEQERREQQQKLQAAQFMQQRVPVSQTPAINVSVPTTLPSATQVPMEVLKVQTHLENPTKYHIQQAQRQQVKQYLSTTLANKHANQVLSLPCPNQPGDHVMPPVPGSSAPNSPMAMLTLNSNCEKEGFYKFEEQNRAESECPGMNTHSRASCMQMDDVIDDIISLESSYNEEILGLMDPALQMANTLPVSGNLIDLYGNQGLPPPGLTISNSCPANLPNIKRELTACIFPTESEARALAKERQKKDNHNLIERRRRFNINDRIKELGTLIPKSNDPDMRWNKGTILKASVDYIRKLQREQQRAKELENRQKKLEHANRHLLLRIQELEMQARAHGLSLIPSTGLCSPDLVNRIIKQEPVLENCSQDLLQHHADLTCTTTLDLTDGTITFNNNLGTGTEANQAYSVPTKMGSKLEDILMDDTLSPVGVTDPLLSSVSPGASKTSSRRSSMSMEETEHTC

| Structure (SMILES) | inhibition |
| --- | --- |
| Cc1ccc2oc(-c3ccc(C)c(NC(=O)c4ccc(Cl)c([N+](=O)[O-])c4)c3)nc2c1 | 14.9% |
| N#Cc1ccc(OCC(=O)Nc2ccccc2Cl)cc1 | 12.2% |
| C=CCNC(=O)c1cc2cc(Cl)ccc2oc1=O | 12.4% |
| N#Cc1ccc(/C=N/NC(=O)c2cc([N+](=O)[O-])cc([N+](=O)[O-])c2)cc1 | 66.5% (active) |
| COc1ccc(C(=O)COC(=O)CNS(=O)(=O)/C=C/c2ccc(C)cc2)cc1OC | 74.8% (active) |
| Cc1cc(C)n2c(SCc3nc4sc(C)c(C)c4c(=O)[nH]3)nnc2n1 | 7.98% |
| CCOC(=O)c1ccc2c(c1)nc(C(C)C)n2CC | 29.7% |
| Cc1cc(NC(=O)CCC(=O)N(CC(=O)NC2CCCC2)c2ccc(F)cc2)no1 | -6.06% |
| CN(C)/N=C/C=C1\CCC/C(=C\C=N\N(C)C)C1=O | 17.4% |
| c1ccc(-c2ccc(OCCCNCCN3CCOCC3)cc2)cc1 | -7.58% |
| CCN1CCN(CC(O)COc2cccc(C(=O)OC)c2)CC1 (stereo unspecified) | 53.1% (active) |
| Cc1ccc(C(=O)N/N=C\c2ccc(-c3ccc(Br)cc3)o2)cn1 | 8.68% |
| COc1cc(NC(C)C(=O)Nc2ccc(C(C)=O)cc2)cc(OC)c1 (stereo unspecified) | 0.12% |
| O=C(CCN1C(=O)C2C3C=CC(C3)C2C1=O)Nc1ncc(S(=O)(=O)c2ccc([N+](=O)[O-])cc2)s1 (stereo unspecified) | 2.57% |
| Cc1ccc2c(c1)-c1onc(C(=O)Nc3ccc(Cl)cn3)c1CO2 | 12.1% |
| CCOc1cc(/C=N/O)ccc1OCc1cccc(F)c1 | 9.06% |
| COc1cc([N+](=O)[O-])ccc1NC(=O)/C=C/c1ccc(F)cc1 | 0.43% |
| CN(C)CCCN(CCCN(C)C)Cc1ccc([N+](=O)[O-])cc1 | 37.3% |
| Cn1c(N)c(C(=O)CSc2ncnc3nc[nH]c23)c(=O)n(C)c1=O | 10.9% |
| CCOc1cccc2c1N[C@@H](c1ccc(C(=O)O)cc1)[C@H]1CC=C[C@@H]21 | 65.3% (active) |
| O=c1cc(Cc2n[nH]c(=S)n2-c2ccc(F)cc2)[nH]c(=O)[nH]1 | 8.67% |
| CC1=C(C#N)C(=O)NC(=O)/C1=C/c1ccc(-c2ccc(Cl)cc2Cl)o1 | 13.9% |
| COc1cc(CNC(C)(C)C)ccc1OCCO | -1.33% |
| CCN(Cc1ccccc1)Cc1cc(OC)c(OC)c(OC)c1 | 5.59% |
| CC(C)Nc1cc(N2CCN(c3ncccn3)CC2)c2noc3c2c1C(=O)c1ccccc1-3 | 5.09% |
| COc1ccccc1C1CN(Cc2ccc(NC(C)=O)s2)Cc2ccccc2O1 (stereo unspecified) | 1.08% |
